From the supplement of paper PMC11732987, “Enantioselective OTUD7B fragment discovery through chemoproteomics screening and high-throughput optimisation” (Communications Chemistry, 2025)

Legend:
Test in all cases: log2 ratio of Biotin-Ahx-Ub-VS probe labelling (fragment/DMSO); higher = less target engagement (more negative = stronger competition), active = hit call of the paper (q ≤ 0.05, log2 ratio ≤ -1)
Conditions in all cases: compound concentration: 200 uM; treatment time: 3 h
USP42 = target: T1, USP42 (UniProt Q9H9J4)
T1 sequence (whole entry): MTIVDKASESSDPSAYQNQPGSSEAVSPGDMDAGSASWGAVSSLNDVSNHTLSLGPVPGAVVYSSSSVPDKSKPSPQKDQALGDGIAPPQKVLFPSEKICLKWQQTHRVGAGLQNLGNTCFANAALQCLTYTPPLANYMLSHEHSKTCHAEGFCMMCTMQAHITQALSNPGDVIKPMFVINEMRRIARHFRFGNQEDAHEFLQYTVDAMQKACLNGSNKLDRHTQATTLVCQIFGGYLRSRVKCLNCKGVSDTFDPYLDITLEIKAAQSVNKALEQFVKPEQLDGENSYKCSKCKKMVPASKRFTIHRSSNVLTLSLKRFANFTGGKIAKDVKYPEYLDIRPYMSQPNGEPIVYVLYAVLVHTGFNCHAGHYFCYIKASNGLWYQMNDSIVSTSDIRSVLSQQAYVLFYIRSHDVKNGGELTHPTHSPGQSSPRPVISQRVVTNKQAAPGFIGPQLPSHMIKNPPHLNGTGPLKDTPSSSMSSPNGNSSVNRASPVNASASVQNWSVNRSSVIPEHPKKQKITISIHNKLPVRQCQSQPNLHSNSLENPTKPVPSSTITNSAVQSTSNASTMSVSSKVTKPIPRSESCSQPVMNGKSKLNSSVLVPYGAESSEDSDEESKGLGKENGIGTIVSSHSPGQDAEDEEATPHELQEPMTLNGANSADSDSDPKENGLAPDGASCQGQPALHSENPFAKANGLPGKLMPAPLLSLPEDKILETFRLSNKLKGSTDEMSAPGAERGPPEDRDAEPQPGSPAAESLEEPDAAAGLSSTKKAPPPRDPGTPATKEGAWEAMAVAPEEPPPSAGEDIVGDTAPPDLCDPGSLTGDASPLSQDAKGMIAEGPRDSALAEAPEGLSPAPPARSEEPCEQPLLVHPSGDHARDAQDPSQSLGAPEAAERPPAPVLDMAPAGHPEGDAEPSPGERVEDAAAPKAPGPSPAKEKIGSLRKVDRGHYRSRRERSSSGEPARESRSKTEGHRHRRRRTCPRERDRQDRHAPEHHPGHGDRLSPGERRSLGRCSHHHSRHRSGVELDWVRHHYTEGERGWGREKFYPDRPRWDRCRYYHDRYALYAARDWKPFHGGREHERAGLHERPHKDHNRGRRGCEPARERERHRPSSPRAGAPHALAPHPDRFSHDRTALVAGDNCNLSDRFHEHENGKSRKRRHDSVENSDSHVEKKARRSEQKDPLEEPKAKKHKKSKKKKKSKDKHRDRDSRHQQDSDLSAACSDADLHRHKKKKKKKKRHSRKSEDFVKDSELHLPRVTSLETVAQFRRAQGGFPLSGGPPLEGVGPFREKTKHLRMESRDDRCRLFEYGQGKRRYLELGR
How it was run: (§1)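 Labelled DUBs from HEK293T lysate were NeutrAvidin-enriched, digested with LysC and trypsin, and run by diaPASEF LC-MS/MS. Before that, each 495 µg sample in Tris/CHAPS/IGEPAL buffer with protease inhibitors was treated in triplicate with fragment at 200 µM or vehicle for 3 h, then with Biotin-Ahx-Ub-VS at 0.5 µM final for 1 h. Values are average log2 ratios of fragment over vehicle by unpaired t-test, based on global-median-normalised Spectronaut label-free quantities from proteins with ≥2 unique peptides.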

USP46 = USP46 (UniProt P62068)
Sequence of USP46 (P62068 whole entry): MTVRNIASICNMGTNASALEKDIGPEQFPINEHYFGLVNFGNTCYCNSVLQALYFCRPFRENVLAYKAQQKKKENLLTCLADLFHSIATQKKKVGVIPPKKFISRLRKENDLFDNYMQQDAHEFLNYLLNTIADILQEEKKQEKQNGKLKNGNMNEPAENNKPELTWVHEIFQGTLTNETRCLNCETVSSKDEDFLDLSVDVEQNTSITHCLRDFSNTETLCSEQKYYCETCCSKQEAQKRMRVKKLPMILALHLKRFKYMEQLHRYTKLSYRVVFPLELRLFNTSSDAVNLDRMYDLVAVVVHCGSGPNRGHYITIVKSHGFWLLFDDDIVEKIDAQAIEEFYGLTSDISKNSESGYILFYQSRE
How it was run: as §1

USP47 = target: T2, USP47 (UniProt Q96K76)
T2 sequence (whole entry): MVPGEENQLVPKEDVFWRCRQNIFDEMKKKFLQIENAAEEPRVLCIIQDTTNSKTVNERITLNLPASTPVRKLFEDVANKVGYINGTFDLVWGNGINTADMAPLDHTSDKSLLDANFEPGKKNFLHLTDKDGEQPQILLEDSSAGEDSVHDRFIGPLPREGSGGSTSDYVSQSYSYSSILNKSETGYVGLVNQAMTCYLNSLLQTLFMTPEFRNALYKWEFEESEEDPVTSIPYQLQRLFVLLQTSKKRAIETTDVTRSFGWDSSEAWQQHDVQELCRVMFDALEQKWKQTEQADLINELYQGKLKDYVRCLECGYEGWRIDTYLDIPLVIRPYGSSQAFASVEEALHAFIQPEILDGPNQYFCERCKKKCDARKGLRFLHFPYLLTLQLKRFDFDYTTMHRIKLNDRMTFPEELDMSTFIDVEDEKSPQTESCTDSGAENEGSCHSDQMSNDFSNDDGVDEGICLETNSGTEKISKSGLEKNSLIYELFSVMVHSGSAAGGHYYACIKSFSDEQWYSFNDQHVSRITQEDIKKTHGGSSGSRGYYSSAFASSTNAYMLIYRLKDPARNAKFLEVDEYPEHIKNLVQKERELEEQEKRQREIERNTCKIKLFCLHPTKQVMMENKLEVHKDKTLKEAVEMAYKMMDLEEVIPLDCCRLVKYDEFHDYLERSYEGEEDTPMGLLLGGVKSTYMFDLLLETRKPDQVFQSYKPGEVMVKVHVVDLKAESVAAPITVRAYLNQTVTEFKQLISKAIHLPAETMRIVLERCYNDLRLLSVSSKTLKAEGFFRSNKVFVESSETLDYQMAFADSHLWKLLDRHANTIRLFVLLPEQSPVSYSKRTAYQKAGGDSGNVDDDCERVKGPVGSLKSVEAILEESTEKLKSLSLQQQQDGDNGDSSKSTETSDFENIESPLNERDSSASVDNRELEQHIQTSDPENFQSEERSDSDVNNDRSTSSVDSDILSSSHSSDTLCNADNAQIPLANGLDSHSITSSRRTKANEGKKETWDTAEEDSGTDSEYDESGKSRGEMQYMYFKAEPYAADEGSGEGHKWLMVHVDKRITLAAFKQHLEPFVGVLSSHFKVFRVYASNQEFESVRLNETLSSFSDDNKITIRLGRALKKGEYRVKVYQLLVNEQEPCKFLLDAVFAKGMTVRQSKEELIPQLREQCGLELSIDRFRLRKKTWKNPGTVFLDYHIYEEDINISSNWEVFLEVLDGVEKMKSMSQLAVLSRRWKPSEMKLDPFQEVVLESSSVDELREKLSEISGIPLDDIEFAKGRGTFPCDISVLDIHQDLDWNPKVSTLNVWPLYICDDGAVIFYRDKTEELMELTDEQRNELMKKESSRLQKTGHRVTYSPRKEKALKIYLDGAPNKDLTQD
How it was run: as §1

USP48 = target: T3, USP48 (UniProt Q86UV5)
T3 sequence (whole entry): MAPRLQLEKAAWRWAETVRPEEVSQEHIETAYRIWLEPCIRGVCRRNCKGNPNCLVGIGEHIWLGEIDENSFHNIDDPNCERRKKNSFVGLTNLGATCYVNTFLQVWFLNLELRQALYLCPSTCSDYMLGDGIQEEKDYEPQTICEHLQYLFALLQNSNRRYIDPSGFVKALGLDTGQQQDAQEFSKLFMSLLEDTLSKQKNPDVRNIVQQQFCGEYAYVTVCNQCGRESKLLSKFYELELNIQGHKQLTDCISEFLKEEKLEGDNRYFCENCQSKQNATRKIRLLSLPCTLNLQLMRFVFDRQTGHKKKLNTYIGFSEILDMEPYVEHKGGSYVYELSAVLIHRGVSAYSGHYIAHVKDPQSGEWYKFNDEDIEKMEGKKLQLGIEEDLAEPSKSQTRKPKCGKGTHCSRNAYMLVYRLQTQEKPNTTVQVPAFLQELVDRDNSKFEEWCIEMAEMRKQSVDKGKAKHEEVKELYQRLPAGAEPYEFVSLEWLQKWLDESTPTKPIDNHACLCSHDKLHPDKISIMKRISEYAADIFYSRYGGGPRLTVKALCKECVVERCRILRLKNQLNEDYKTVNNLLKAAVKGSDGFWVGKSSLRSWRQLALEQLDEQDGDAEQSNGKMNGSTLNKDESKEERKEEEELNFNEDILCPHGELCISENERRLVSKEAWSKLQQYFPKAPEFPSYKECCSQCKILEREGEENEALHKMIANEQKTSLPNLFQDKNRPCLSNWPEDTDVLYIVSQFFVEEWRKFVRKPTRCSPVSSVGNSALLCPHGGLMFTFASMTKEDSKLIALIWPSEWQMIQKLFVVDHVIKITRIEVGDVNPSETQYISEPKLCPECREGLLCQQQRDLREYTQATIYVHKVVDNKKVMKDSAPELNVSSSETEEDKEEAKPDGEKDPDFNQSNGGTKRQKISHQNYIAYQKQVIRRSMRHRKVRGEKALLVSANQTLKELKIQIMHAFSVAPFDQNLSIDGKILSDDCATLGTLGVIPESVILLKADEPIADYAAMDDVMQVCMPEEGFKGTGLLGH
How it was run: as §1

USP5 = target: T4, USP5 (UniProt P45974)
T4 sequence (whole entry): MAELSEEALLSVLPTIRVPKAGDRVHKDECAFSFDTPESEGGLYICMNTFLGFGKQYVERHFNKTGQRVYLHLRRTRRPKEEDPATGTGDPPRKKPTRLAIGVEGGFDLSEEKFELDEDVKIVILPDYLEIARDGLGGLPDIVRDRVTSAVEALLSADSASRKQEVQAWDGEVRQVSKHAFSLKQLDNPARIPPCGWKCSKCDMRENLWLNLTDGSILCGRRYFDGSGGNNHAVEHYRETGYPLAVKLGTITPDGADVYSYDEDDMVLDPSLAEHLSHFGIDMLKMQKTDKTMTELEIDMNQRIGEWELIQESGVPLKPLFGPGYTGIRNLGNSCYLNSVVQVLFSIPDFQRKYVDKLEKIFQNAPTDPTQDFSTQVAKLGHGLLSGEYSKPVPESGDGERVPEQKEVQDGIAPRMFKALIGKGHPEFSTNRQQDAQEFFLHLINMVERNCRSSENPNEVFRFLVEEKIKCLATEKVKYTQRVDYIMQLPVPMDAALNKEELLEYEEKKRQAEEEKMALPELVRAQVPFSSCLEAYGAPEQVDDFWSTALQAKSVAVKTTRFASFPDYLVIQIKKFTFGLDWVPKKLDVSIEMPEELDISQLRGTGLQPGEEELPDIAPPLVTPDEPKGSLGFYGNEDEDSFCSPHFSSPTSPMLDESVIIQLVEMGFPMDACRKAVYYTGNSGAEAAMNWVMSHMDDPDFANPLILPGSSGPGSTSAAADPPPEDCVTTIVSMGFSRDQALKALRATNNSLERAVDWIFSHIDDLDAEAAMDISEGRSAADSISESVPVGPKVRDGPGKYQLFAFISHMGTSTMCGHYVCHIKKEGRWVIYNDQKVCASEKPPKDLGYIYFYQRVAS
How it was run: as §1

USP54 = USP54 (UniProt Q70EL1)
How it was run: as §1

USP7 = USP7 (UniProt Q93009)
Sequence of USP7 (Q93009 whole entry, looked up): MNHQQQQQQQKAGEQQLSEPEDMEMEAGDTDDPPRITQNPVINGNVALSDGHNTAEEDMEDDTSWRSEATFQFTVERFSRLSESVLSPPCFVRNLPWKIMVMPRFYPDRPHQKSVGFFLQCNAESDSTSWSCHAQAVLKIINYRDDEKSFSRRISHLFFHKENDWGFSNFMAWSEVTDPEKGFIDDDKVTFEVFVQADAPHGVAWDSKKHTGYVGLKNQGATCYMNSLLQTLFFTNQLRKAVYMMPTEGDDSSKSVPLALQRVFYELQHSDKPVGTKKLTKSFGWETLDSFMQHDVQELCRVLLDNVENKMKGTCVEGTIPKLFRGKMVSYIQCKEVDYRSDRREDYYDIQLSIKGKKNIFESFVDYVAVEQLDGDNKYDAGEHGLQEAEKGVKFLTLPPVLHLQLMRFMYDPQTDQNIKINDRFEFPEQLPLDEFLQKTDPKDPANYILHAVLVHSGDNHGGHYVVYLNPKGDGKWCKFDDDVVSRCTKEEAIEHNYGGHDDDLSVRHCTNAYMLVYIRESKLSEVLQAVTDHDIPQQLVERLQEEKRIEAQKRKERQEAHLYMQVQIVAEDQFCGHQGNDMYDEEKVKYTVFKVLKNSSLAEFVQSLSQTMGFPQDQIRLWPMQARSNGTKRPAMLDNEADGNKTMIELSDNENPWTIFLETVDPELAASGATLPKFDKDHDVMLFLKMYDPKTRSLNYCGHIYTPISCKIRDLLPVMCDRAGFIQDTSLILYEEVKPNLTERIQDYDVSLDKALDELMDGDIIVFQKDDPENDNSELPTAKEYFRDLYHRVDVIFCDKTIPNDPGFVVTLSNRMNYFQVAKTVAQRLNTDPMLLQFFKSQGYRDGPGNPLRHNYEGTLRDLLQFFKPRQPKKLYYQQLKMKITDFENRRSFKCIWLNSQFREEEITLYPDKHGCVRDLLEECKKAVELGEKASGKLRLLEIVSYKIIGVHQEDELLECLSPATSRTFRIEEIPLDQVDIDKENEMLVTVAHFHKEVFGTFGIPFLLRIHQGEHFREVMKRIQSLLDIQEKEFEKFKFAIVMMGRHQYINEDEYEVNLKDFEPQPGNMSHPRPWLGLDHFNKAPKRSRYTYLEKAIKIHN
How it was run: as §1

USP8 = target: T5, USP8 (UniProt P40818)
T5 sequence (whole entry): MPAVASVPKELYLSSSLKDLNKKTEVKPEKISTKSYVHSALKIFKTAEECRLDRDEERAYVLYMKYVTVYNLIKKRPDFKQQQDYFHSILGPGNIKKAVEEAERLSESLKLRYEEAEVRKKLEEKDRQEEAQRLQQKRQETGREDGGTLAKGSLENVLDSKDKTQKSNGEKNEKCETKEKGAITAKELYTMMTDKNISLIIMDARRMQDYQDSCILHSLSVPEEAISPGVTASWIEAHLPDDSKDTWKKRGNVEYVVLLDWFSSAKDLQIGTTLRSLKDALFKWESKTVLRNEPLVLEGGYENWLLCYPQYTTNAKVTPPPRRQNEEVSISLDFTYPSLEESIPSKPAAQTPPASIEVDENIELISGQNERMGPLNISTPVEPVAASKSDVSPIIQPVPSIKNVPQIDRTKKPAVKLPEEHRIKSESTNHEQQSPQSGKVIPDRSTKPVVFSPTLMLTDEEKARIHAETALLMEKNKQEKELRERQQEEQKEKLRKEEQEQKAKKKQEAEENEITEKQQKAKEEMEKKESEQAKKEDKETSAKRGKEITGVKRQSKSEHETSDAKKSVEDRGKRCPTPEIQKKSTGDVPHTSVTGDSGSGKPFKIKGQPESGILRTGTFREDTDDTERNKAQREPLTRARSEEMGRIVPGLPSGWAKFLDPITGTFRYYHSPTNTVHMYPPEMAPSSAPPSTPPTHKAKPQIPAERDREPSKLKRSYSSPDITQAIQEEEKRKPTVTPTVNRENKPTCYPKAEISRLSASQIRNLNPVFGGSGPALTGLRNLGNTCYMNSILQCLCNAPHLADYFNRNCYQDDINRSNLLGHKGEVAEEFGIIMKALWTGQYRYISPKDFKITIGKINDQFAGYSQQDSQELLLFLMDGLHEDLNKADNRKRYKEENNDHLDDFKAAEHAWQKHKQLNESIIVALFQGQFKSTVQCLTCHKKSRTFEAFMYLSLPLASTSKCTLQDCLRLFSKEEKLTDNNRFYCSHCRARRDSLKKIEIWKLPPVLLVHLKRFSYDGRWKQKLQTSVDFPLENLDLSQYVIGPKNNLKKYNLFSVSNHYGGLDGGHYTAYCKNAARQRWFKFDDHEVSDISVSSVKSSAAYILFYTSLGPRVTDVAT
How it was run: as §1

USP9X = USP9X (UniProt Q93008)
Sequence of USP9X (Q93008 whole entry): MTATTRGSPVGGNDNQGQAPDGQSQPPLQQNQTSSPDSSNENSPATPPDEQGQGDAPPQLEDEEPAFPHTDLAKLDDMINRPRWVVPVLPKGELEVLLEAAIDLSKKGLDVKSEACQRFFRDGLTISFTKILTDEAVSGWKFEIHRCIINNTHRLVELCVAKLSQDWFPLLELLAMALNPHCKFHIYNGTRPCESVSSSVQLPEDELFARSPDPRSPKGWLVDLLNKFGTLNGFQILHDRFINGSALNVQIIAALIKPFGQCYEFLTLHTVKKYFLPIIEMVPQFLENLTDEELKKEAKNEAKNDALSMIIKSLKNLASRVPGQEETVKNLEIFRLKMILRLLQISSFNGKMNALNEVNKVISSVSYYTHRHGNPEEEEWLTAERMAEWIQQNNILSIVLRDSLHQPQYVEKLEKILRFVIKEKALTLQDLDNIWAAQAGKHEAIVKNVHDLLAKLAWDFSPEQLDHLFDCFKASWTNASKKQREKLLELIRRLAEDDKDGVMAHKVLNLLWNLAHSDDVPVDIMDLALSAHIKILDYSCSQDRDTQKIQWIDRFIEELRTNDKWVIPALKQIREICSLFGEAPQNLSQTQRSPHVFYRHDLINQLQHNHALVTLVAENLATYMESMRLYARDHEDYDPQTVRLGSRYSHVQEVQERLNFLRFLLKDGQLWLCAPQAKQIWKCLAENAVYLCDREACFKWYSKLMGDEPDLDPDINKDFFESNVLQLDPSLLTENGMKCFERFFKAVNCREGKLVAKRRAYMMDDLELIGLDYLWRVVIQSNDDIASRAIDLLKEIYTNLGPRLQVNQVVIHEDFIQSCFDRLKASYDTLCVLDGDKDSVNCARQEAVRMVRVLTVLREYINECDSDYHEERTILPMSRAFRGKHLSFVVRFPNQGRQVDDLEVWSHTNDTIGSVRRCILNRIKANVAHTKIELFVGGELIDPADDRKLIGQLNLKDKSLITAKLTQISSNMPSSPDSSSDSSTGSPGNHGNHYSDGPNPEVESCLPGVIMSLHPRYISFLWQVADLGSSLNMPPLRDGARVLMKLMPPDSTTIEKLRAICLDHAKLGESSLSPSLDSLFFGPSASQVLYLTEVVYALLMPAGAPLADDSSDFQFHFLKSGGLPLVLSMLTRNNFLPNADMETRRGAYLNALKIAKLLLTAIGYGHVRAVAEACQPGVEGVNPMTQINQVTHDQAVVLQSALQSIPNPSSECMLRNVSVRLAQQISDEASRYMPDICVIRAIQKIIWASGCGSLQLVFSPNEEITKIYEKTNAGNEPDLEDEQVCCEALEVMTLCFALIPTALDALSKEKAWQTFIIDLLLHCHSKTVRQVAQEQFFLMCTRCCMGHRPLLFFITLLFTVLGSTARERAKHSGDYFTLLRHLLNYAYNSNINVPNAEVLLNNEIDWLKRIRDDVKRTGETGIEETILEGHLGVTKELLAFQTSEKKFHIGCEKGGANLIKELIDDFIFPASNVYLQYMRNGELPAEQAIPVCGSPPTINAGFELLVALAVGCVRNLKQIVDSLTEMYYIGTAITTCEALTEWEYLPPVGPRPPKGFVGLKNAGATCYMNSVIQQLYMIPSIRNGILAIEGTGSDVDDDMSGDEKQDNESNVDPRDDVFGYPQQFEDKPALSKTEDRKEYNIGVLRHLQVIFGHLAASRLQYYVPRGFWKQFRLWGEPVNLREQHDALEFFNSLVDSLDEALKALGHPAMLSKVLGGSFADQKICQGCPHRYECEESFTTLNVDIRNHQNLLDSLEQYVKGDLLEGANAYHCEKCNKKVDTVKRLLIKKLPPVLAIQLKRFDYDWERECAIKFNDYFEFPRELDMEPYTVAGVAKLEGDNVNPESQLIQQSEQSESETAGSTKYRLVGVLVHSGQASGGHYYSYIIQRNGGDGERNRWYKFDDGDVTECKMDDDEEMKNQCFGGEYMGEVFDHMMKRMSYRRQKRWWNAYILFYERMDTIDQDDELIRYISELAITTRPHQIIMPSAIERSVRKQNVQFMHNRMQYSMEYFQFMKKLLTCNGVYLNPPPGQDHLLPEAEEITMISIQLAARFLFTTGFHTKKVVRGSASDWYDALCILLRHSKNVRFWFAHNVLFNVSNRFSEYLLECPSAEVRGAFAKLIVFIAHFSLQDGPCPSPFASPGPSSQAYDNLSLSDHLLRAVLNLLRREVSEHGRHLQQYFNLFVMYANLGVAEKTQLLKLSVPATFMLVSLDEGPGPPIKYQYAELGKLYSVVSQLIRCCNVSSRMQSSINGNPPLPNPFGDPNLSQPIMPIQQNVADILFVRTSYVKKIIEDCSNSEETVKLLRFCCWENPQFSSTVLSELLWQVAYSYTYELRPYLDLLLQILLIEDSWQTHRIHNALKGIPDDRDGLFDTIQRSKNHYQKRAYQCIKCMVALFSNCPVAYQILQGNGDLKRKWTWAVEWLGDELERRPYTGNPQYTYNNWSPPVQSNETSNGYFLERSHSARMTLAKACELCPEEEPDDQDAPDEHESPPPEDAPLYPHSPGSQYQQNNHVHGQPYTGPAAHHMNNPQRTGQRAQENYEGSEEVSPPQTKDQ
How it was run: as §1

UniProt O00487 = target: UniProt O00487
Sequence of UniProt O00487 (O00487 whole entry): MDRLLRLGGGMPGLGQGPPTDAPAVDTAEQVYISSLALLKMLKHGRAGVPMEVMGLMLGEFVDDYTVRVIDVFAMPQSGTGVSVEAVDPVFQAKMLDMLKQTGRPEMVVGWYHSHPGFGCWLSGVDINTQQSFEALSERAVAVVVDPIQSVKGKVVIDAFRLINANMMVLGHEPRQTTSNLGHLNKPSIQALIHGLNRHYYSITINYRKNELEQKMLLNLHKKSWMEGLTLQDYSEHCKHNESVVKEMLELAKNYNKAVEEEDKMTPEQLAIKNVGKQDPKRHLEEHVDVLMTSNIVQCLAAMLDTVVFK
How it was run: as §1

Measured: log2 ratio of Biotin-Ahx-Ub-VS probe labelling

CNC(=O)Cn1cc(NC(=O)CCl)cn1
inactive: USP42 -0.595 | USP46 0.000623 | USP47 0.0561 | USP48 0.0267 | USP5 -0.241 | USP54 0.48 | USP7 -0.438 | USP8 -0.282 | USP9X -0.287 | UniProt O00487 -0.0928
